Bioassay records deposited in PubChem by National Center for Advancing Translational Sciences (NCATS).
GoLoco inh red – inhibitors of human Gai1-RGS12 GoLoco interaction (red fluorophore); P63096; AID 880; Potency, µM (titrated, usually from 61.6 µM), most hits filed as inhibitors; actives 0.44% (n = 230,000); Gai1:RGS12 GoLoco peptide FP, rhodamine, 10 min; active means well fitted inhibition curve with a large enough effect, not every such curve was filed as active; inactive means no such curve, though single readings can be large or run the other way; further: nearly all actives have a fitted effect of over 30% in size
Target sequence (P63096 whole entry, looked up): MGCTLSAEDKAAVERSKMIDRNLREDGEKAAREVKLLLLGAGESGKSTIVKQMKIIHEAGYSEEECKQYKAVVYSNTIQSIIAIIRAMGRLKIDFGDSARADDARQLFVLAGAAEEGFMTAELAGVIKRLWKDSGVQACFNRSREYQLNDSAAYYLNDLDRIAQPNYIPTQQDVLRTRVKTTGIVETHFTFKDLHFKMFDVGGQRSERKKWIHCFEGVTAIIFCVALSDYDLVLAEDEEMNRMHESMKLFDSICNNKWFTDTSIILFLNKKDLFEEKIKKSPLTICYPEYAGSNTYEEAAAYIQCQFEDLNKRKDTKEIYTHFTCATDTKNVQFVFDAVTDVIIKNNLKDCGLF
NPSR antagonist – blocks cAMP signaling of the human neuropeptide S receptor; Q6W5P4; CHO-NPSR cells, cAMP TR-FRET, antagonist mode; Potency, µM (top dose mostly 38.3 µM), usual class: inhibitors; actives 1% (n = 220,000); AID 1461; further: nearly all actives have a fitted effect of over 50% in size
Sfp inh – inhibitors of Bacillus subtilis Sfp phosphopantetheinyl transferase; actives 3.5% (n = 310,000); Biochemical Sfp PPTase activity, qHTS; Potency, µM, usual class: inhibitors;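 further: the enzyme is Sfp with the accession as filed and its product quenches rhodamine fluorescence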
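Fluorescence-quenching assay: 15 nM Sfp-PPTase preincubated 15 min at room temperature with compound, then 5 uM rhodamine-CoA and 12.5 uM BHQ-2-labelled YbbR peptide added. Fluorescence (ex 525/em 598 nm) read at start and after 30 min; difference gives rate.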
FBPA coupling cs – counter-screen for Giardia aldolase inhibitors: coupling enzyme system; coupling enzyme system counterscreen, AmpLite Red fluorescence; activity change, negative = inhibition, % at 58.2 µM, hits read low; actives 0.67% (n = 290,000); AID 2472; in the data active means activity change below about -30%
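Counterscreen of the coupled detection system alone, without aldolase: glyceraldehyde-3-phosphate coupling enzymes plus AmpLite Red readout. Compounds at 57.5 uM final, 10 min RT preincubation, 20 min RT reaction, fluorescence 525/598 nm.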
ALDH1A1 inh – ALDH1A1 (human) enzyme inhibition; Purified ALDH1A1, NADH fluorescence, propionaldehyde substrate; actives 7.3% (n = 220,000); AID 1030; P00352; Potency, µM (titrated, usually from 75.3 µM), actives largely listed as inhibitors; active means well fitted inhibition curve with a large enough effect, not every such curve was filed as active; inconclusive means small, poorly fitted or top-dose-only effect, or another doubt; inactive means no such curve, though single readings can be large or run the other way
KDM4E inh – inhibitors of human JMJD2E histone demethylase; B2RXH2; JMJD2E catalytic domain, FDH-coupled NADH fluorescence (FDH is formaldehyde dehydrogenase); Potency, µM (highest dose often 57.1 µM), most hits filed as inhibitors; actives 1.6% (n = 230,000); active means well fitted inhibition curve with a large enough effect, not every such curve was filed as active; inconclusive means small, poorly fitted or top-dose-only effect, or another doubt; inactive means no such curve, though single readings can be large or run the other way; further: nearly all actives have a fitted effect of over 50% in size
Hits are given with their value; n = inactive; u = inconclusive; x = no result shown; ! = not active in a repeat; [ ] = another dose, or the depositor's remark. Rows were chosen to be rich in hits. Some 8.5% of all compounds tested hit in one or more screens of this group. Unless noted, the call rests on the fitted dose curve; in most records, active means well fitted curve in the direction sought with a large enough effect; inconclusive means small, poorly fitted or top-dose-only effect, or another doubt; inactive means no such curve, though single readings can be large; an effect the other way counts as inactive or inconclusive.

SMILES | GoLoco inh red | NPSR antagonist | Sfp inh | FBPA coupling cs | ALDH1A1 inh | KDM4E inh
Cc1ccc(NC(=O)CCC(=O)NNS(=O)(=O)c2ccc(Cl)cc2)cc1C | x | x | n | x | x | x
CCN1CCC(=NNC(=O)CC23CC4CC(CC(C4)C2)C3)CC1 | n | n | n | n | 1.8µM | n
COc1ccc(-c2nc3c(c4c2C[C@H](c2ccccc2)OC4)CN(S(=O)(=O)c2ccc(C#N)cc2)CC3)c(C)c1 | n[14.2 µM] | x | n | n | 0.5µM | n[11.4 µM]
CC1CCC2C(=O)N(c3cccc(C(=O)Nc4ccccc4Cl)c3)C(=O)C2C1 (stereo not drawn) | x | x | n | n | x | x
O=C(CSc1n[nH]c(-c2ccncc2)n1)Nc1ccc(Cl)c(Cl)c1 | x | x | n | n | x | x
CCCc1cc(N2CCN(C(=O)c3ccco3)CC2)n2c(nc3ccccc32)c1C#N | n | u | 56µM | n | u | u
NC1=NN=C(c2ccc3c(c2)OCCO3)CS1 | n | n | 79µM | n | n | n
COc1ccc(Cl)cc1S(=O)(=O)N1CCC(C(=O)NCc2ccco2)CC1 | x | x | n | n | x | x
COc1cc2ncc(-c3ccccc3)nc2cc1OC | n | x | n | x | u | x
CCCCn1c(Cc2ccccc2)n[nH]c1=S | n | n | u | n | 14.1µM | n
NNC(=O)c1ccc(CSc2nc3ccccc3s2)cc1 | n | n | n | n | 3.5µM | u
C/C(=N\NC(=O)COc1ccc(C)cc1[N+](=O)[O-])c1cccs1 | n | n | n | n | 14µM | n
COc1ccc(-c2c(NC(=O)c3ccco3)oc3c(C)cccc3c2=O)cc1OC | x | x | n | x | x | x
Cc1nc([N+](=O)[O-])cn1Cc1cccc([N+](=O)[O-])c1 | n | n | n | n | n | n
CCS(=O)(=O)N1CCN(c2ccc(Cl)cc2[N+](=O)[O-])CC1 | n | n | n | n | n | n
CCN1C(=O)c2ccccc2S(=O)c2ccc(C(=O)NCc3ccc(OC)cc3)cc21 (stereo not drawn) | x | x | n | x | x | x
COc1ccc(C(=O)CSc2ncn[nH]2)cc1OC | n | n | n | n | n | u
COC(=O)CN1C(=O)C(O)(CC(=O)c2ccc(Cl)cc2)c2ccccc21 (stereo not drawn) | n | n | n | n | 0.224µM | n
O=C1N=C(N2CCOCC2)S/C1=C\c1ccc(OS(=O)(=O)c2ccccc2)cc1 | n | n | n | n | 28.2µM | u
CCC(C(=O)NCCN1CCOCC1)n1c2ccccc2c2nc(=O)cc(C)n21 (stereo not drawn) | x | x | n | x | x | x
COC(=O)/C(=C/Nc1ccc(O)cc1)[N+](=O)[O-] | n | n | n | -35.7 | n | u
O=[N+]([O-])c1ccc2[nH]c(O)c(N=NC(=S)NCC3CCCO3)c2c1 (stereo not drawn) | n | n | n | n | 0.794µM | n
CCOc1ccc(C2NC(=O)C(C#N)=C(S)N2c2cccc(C)c2)cc1OC (stereo not drawn) | n | n | u | n | u | n
C#CC(=O)N(c1ccc(OC)c(OC)c1)C(C(=O)NC1CCCC1)c1cccs1 (stereo not drawn) | n | 12.6µM | n | n | n | n
COC(=O)c1ccc(C(/C=C/[C@@H](C)C(=O)N(C)Cc2ccccc2)NC(=O)OCc2ccccc2)cc1 (stereo partly drawn) | n | x | n | n | u | n
SMILES | GoLoco inh red | NPSR antagonist | Sfp inh | FBPA coupling cs | ALDH1A1 inh | KDM4E inh
C1=C(CCNc2ncnc3c2[nH]c2ccccc23)CCCC1 | n | n | 56.2µM | n | u | u
O=C(CSc1ncnc2c1oc1ccccc12)c1cccs1 | n | n | n | n | n | n
COc1cc2c(C#N)c(N3CCCCC3)nc(N)c2c(N)n1 | n | n | n | -52 | u | u
Cc1nc2c3ccccc3n(Cc3ccccc3F)c2s1 | n | n | n | n | u | n
O=C(C1CCC(=O)N(C2CCCC2)C1)N1CCN(Cc2cccc(Cl)c2)CC1 (stereo not drawn) | x | x | n | x | x | x
COc1ccccc1/C=C/C=N/n1c(-c2ccc(C)cc2)n[nH]c1=S | n | n | n | n | 32µM | n
C#CCCCCCCC#CCN(C)C | n | n | n | n | u | 16µM
Cc1ccc2c(c1)N(CC(=O)NC1CCC(C)CC1)C(=O)c1cccnc1O2 (stereo not drawn) | x | x | n | n | x | x
COc1ccc(OC)c(CCNC(=O)CCCC(=O)n2ncc3cc(C)ccc32)c1 | x | x | n | n | x | x
CCC(=O)Nc1cccc(C2=NOC3(C2)C[C@@H](C(N)=O)N(C(=O)C(c2ccccc2)c2ccccc2)C3)c1 (stereo partly drawn) | n | n | n | n | x | n
CN(C)CCCNC(=S)NCC(c1ccc(Cl)cc1Cl)c1c[nH]c2ccccc12 (stereo not drawn) | x | x | 50µM | n | x | x
